Assay results published in PubChem BioAssay (Tox21).
Activity calls are given as the source filed them. Calls follow the shape of the dose curve; as a rule, active = well fitted curve in the direction sought with a large enough effect in the repeat runs; inconclusive = weak or mixed curves; inactive = flat fitted curve, though single readings scatter.

experiment: qHTS assay to test for compound auto fluorescence at 590 nm (red) in HEK293 cell free culture (AID 720683); conditions: cell-free medium autofluorescence, Ex540/Em590 red; series mostly up to 91.3 µM; fluorescence, % of fluorescent control: at the top concentration
How it was run: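 Red-channel autofluorescence of compounds in culture medium (DMEM, 10% FBS), no cells, measured at 540/590 nm. Rose Bengal sodium is the reference fluorophore for equivalence.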
% is scaled to controls: 0 for no effect and ±100 for the full control effect.

Structure (SMILES)	fluorescence, % of fluorescent control	outcome
N#Cc1c(Cl)cccc1Cl	0.241% (inactive)	–
CCC(C)n1c(=O)[nH]c(C)c(Br)c1=O (stereo unspecified)	-0.0286% (inactive)	–
CCOC(=O)N(C)C(=O)CSP(=S)(OCC)OCC	-0.0619% (inactive)	–
CCC1(c2ccccc2)C(=O)NC(=O)NC1=O	–	inactive
O=S(=O)(O)C(F)(F)C(F)(F)C(F)(F)C(F)(F)C(F)(F)C(F)(F)F	0.104% (inactive)	–
O=CNC(N1CCN(C(NC=O)C(Cl)(Cl)Cl)CC1)C(Cl)(Cl)Cl (stereo unspecified)	-0.319% (inactive)	–
C=C(C)CN(CC)c1c([N+](=O)[O-])cc(C(F)(F)F)cc1[N+](=O)[O-]	-0.0228% (inactive)	–
CCC1(c2ccccc2)C(=O)N=C(O)NC1=O (stereo unspecified)	0.0836% (inactive)	–
COP(N)(=S)Oc1ccccc1C(=O)OC(C)C (stereo unspecified)	-0.0588% (inactive)	–
CN1C[C@@H](NS(=O)(=O)N(C)C)C[C@@H]2c3cccc4c3c(cn4C)C[C@H]21	-0.0782% [at 46 µM] (inactive)	–
Clc1cccc(N2CCNCC2)c1	0.639% [at 46 µM] (inactive)	–
Cc1cc(C)nc(Nc2ccccc2)n1	-0.0857% (inactive)	–
CN(N=O)C(N)=O	0.0084% (inactive)	–
N#CC(Cl)(Cl)Cl	0.0367% (inactive)	–
Nc1ccccc1Cl	-0.244% (inactive)	–
Cc1cccc(C#N)c1	0.148% (inactive)	–
ClCC(Cl)(Cl)Cl	-0.0307% [at 95.7 µM] (inactive)	–
Cc1cnc[nH]1	-0.0437% (inactive)	–
[O]=[Cd]	–	inactive
C=C(C)[C@@H]1CC=C(C=O)CC1	0.0769% (inactive)	–
O=NN1CCN(N=O)CC1	0.279% (inactive)	–
C[C@@H]1CN(C2CCC(C#N)(c3ccc(F)cc3)CC2)CC[C@]1(C(=O)O)c1ccccc1 (stereo partly specified)	0.238% [at 18.6 µM] (inactive)	–
CCS(=O)(=O)CCSP(=O)(OC)OC	-0.31% (inactive)	–
CC(CC(C#N)(c1ccccc1)c1ccccc1)N(C)C (stereo unspecified)	0.211% (inactive)	–

experiment: qHTS assay to test for compound auto fluorescence at 590 nm (red) in HepG2 cell free culture (AID 720684); conditions: cell-free medium autofluorescence, red 540/590 nm; series mostly up to 91.3 µM; fluorescence, % of Rose Bengal: at the top concentration
How it was run: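 Cell-free; medium MEM + 10% FBS; compound or DMSO added by pintool; read Ex 540/Em 590 nm; Rose Bengal sodium as red reference fluorophore.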

Structure (SMILES)	fluorescence, % of Rose Bengal	outcome
N#Cc1c(Cl)cccc1Cl	-0.288% (inactive)	–
CCC(C)n1c(=O)[nH]c(C)c(Br)c1=O (stereo unspecified)	-0.103% (inactive)	–
CCOC(=O)N(C)C(=O)CSP(=S)(OCC)OCC	0.0743% (inactive)	–
CCC1(c2ccccc2)C(=O)NC(=O)NC1=O	–	inactive
ClC(Br)Br	0.102% (inactive)	–
CCNc1nc(NC(C)C)nc(OC)n1	0.0911% (inactive)	–
O=S(=O)(O)C(F)(F)C(F)(F)C(F)(F)C(F)(F)C(F)(F)C(F)(F)F	0.0275% (inactive)	–
O=CNC(N1CCN(C(NC=O)C(Cl)(Cl)Cl)CC1)C(Cl)(Cl)Cl (stereo unspecified)	-0.259% (inactive)	–
C=C(C)CN(CC)c1c([N+](=O)[O-])cc(C(F)(F)F)cc1[N+](=O)[O-]	-0.22% (inactive)	–
COP(N)(=S)Oc1ccccc1C(=O)OC(C)C (stereo unspecified)	-0.436% (inactive)	–
CN1C[C@@H](NS(=O)(=O)N(C)C)C[C@@H]2c3cccc4c3c(cn4C)C[C@H]21	-0.109% [at 46 µM] (inactive)	–
CCOP(=S)(Oc1cnc(C(C)(C)C)nc1)OC(C)C (stereo unspecified)	0.0486% (inactive)	–
Clc1cccc(N2CCNCC2)c1	-0.283% [at 46 µM] (inactive)	–
CC(C)CP(=S)(S)CC(C)C	0.0343% (inactive)	–
Cc1cc(C)nc(Nc2ccccc2)n1	0.161% (inactive)	–
CN(N=O)C(N)=O	0.306% (inactive)	–
N#CC(Cl)(Cl)Cl	0.0973% (inactive)	–
C#C[C@]1(O)C=C[C@H]2[C@@H]3CCC4=CC(=O)CC[C@@H]4[C@H]3CC[C@@]21CC	-0.245% [at 46 µM] (inactive)	–
Cc1cccc(C#N)c1	-0.0583% (inactive)	–
CN1CCC(O)(c2ccc(F)cc2)C(C(=O)c2ccc(F)cc2)C1 (stereo unspecified)	0.0493% [at 46 µM] (inactive)	–
ClCC(Cl)(Cl)Cl	-0.12% [at 95.7 µM] (inactive)	–
Cc1cnc[nH]1	-0.221% (inactive)	–
O=C(N[C@H]1CN2CCC1CC2)c1cc2ccoc2cn1	0.0758% (inactive)	–
CNC(=O)O/N=C(\C)SC	0.0472% (inactive)	–
C[C@@H]1CN(C2CCC(C#N)(c3ccc(F)cc3)CC2)CC[C@]1(C(=O)O)c1ccccc1 (stereo partly specified)	-0.17% [at 18.6 µM] (inactive)	–
CCS(=O)(=O)CCSP(=O)(OC)OC	-0.319% (inactive)	–
CC(CC(C#N)(c1ccccc1)c1ccccc1)N(C)C (stereo unspecified)	-0.331% (inactive)	–
